Sampled rows, rich in hits. Any-hit rate of the full collection: about 1.9%.
PERK inhibitor: human PERK inhibition, primary cell-based screen; 0.17% of 220,000 active; inhibition, % at 5.6 µM; Q9NZJ5; CHO PERK-DD fusion, SEAP luminescence translation reporter;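 active means inhibition above the mean inhibition of all tested compounds plus 3 SD, set separately per screening campaign, cut at about 2.9% in these data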;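 further: PERK kinase domain activated by AP20187 dimerizer at 100 nM; 0% = DMSO with dimerizer and 100% = rapamycin at 8.4 µM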
PABP FP inh: blocks human PABP binding to poly(A) RNA; P11940; fluorescence polarization; inhibition, % at 35 µM; 1% of 290,000 active;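 further: calls also rest on retests at 20 µM and on dose response follow-up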
GRK2 inh: blocks RNA aptamer binding to human GRK2; inhibition of aptamer binding, % at 10 µM; 0.59% of 330,000 active; bead flow cytometry, FAM-aptamer displacement from GRK2; P25098; AID 488847;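 active means inhibition of aptamer binding above 40%, roughly 3 SD of noise, on plates passing a quality check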;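 further: median bead fluorescence of bound FAM aptamer so fluorescent compounds give negative values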
PABP1 MLLE inh: inhibitors of microRNA-mediated deadenylation, human PABP1 MLLE binding. P11940. 0.36% of 360,000 active. inhibition, % at 20 µM. GST-MLLE / FITC-PAM2 fluorescence polarization. AID 588489; in the data active means inhibition above about 35%, passing the limit was not always enough;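 further: plate controls were DMSO wells with GST-MLLE for no effect and wells lacking GST-MLLE protein for full effect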
eIF4H FP inh: inhibitors of RNA binding by human eIF4H | eIF4H fluorescence polarization binding assay | inhibition, % at 35 µM | Q15056 | 0.94% of 290,000 active;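 further: calls also rest on retests at 20 µM and on dose response follow-up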
GRK2 CP1: confirmation of human GRK2 inhibitors displacing RNA aptamer; shares compounds with GRK2 inh; AID 504451; bead-bound GRK2, FAM-aptamer displacement, flow cytometry; 4% of 2,000 active; aptamer displacement, % at 10 µM;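 active means aptamer displacement above 40%, near three times the noise of non-fluorescent compounds, on plates passing quality checks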;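 further: negative values mostly reflect intrinsic compound fluorescence rather than true enhancement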
FAM quench CP1: quenches fluorescent RNA aptamer, GRK2 hit artifact. fluorescence response (% of DMSO), % at 10 µM. Carboxyfluorescein RNA aptamer on beads, flow cytometry quenching; hits give low values. shares compounds with GRK2 inh. 2,000 tested, under 10 active. AID 504580;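 active means compounds that quench the bead-bound fluorescent RNA probe, cutting fluorescence to under half of the solvent control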;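 further: counterscreen run without GRK2 so only probe quenching by compound is measured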
The depositor's hits bear a star. Unless noted, how the calls were made is not given here.

Screening CC(C)(C)CC(=O)NC(=S)NCCc1ccccc1 returned PERK inhibitor 0, PABP FP inh 3, GRK2 inh 80*, PABP1 MLLE inh 32, eIF4H FP inh 7, GRK2 CP1 -1 and FAM quench CP1 96.
CC(=O)Nc1ccc(C=NNc2ccc([N+](=O)[O-])cc2S(=O)(=O)Nc2ccccc2C(=O)O)cc1 was read as GRK2 inh 0 and PABP1 MLLE inh -42.
For C[C@H]1CN=C(N(C)C)N1CCCC1CCCC1 the results were GRK2 inh 42*, PABP1 MLLE inh 7, GRK2 CP1 -5 and FAM quench CP1 100.
N#CC1=C(S)N(c2ccccc2)C(c2ccco2)NC1=O (stereo not drawn) was read as PERK inhibitor 1, PABP FP inh 1, GRK2 inh 74*, PABP1 MLLE inh -14, eIF4H FP inh 1, GRK2 CP1 1 and FAM quench CP1 101.
Screening CC(C)Cc1csc(NC(=O)C(C)C)c1C(=O)O returned PERK inhibitor 0, PABP FP inh -4, GRK2 inh 2, PABP1 MLLE inh 0 and eIF4H FP inh -10.
CCCOc1ccccc1N1C(=O)CC(N(O)c2ccccc2)C1=O (stereo not drawn) was read as PERK inhibitor 2, PABP FP inh 2, GRK2 inh 49*, PABP1 MLLE inh 14, eIF4H FP inh 1, GRK2 CP1 1 and FAM quench CP1 124.
CCC1CCCCN1C(=O)c1cc(COc2ccc(-n3cncn3)cc2)on1 (stereo not drawn) was read as PABP FP inh 2, GRK2 inh 0, PABP1 MLLE inh 0 and eIF4H FP inh -12.
Screening Cc1cccc(NC(=O)CCN2CCCCC2)c1 returned PABP FP inh -9, GRK2 inh 2, PABP1 MLLE inh 5 and eIF4H FP inh -3.
CCN(CC)c1ccc(/C=N/N2C(=O)c3ccccc3C2=O)c(O)c1 was read as PERK inhibitor 1, PABP FP inh 11, GRK2 inh 3, PABP1 MLLE inh -3 and eIF4H FP inh 2.
Screening CCOC(=O)c1cc2c(ccn2C)n1CC(=O)N(Cc1ccccc1)c1ccc(F)cc1 returned PERK inhibitor 0, PABP FP inh 3, GRK2 inh 0, PABP1 MLLE inh 2 and eIF4H FP inh -5.
`CN(C(=O)c1ccc(NC(=O)Cc2ccc(NC(=O)C3CCN(C(=O)C4CCC4)CC3)cc2)cc1)C1CC1` gave GRK2 inh 69*, PABP1 MLLE inh 0, GRK2 CP1 2 and FAM quench CP1 97.
`O=C(CCSCCC(=O)N1CCCC1)N1CCCC1` gave PERK inhibitor -1, PABP FP inh 11, GRK2 inh 45*, PABP1 MLLE inh 23, eIF4H FP inh 1, GRK2 CP1 -4 and FAM quench CP1 96.
For CCCCn1nc(NC(=O)CC)c2cc3cc(OC)ccc3nc21 the results were PABP FP inh -7, GRK2 inh 0, PABP1 MLLE inh -1 and eIF4H FP inh -2.
For O=C(Nc1ccc(-c2nc3ccccc3[nH]2)cc1)c1ccco1 the results were PERK inhibitor 1, PABP FP inh 7, GRK2 inh 1, PABP1 MLLE inh 1 and eIF4H FP inh -2.
For CC(C)N(Cc1ccccc1)C(=S)NC(=O)C1(C)CC1(Cl)Cl (stereo not drawn) the results were PERK inhibitor 0, PABP FP inh -3, GRK2 inh 2, PABP1 MLLE inh 19 and eIF4H FP inh 3.
`Clc1cccc(CN2CCSCC2)c1` gave PABP FP inh 28, GRK2 inh 99*, PABP1 MLLE inh 12, eIF4H FP inh 5, GRK2 CP1 34 and FAM quench CP1 102.
`O=C(COC(=O)Cc1c[nH]c2ccccc12)Nc1cc(S(=O)(=O)N2CCOCC2)ccc1Cl` gave GRK2 inh 0 and PABP1 MLLE inh -2.
O=C(NCCN1C(=O)S/C(=C\c2cccs2)C1=O)c1ccco1 was read as PERK inhibitor 0, PABP FP inh 6, GRK2 inh 0, PABP1 MLLE inh 23 and eIF4H FP inh 0.

Screening results deposited in PubChem BioAssay by several laboratories.
